# Compounds with a hit are over-represented: about 19% of the library has one in this group of screens.
# S-ASM inh: Inhibitors of Secretory Acid Sphingomyelinase (S-ASM): qHTS | Sphingomyelin phosphodiesterase (Homo sapiens), P17405 | placental ASM, HMU-PC fluorogenic substrate, 60 min | Potency, µM (titrated, usually from 57.5 µM), without a hit: at the highest dose activity change, negative = inhibition, usual class: inhibitors | 0.006% of 340,000 active | AID 504937, 2011; also: potency is read from the fitted curve at half-maximal effect
# Target sequence (P17405 47-631 limits assumed): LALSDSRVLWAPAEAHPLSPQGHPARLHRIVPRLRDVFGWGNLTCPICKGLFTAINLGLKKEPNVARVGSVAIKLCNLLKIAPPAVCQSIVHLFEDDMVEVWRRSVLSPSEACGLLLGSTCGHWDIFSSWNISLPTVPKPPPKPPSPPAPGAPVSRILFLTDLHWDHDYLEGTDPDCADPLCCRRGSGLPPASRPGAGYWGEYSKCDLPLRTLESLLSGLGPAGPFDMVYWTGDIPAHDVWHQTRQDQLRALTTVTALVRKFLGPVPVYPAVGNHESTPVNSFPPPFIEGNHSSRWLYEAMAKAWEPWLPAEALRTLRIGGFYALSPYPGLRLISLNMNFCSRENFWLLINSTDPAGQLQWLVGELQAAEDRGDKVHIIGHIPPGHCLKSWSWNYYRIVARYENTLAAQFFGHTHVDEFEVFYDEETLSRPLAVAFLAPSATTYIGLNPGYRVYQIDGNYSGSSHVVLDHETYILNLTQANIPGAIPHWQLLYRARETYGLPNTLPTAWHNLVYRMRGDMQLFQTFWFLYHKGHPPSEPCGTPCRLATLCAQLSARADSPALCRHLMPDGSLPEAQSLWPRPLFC
#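 HMU-PC0 cleavage (9 uM final) by human placental ASM, 60 min at 37 °C following 10 min compound exposure at RT; stopped at pH 10, fluorescence Ex 386/Em 447 nm.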
# IL1B secr inh: qHTS for Inhibitors of Inflammasome Signaling: IL-1-beta AlphaLISA Primary Screen; THP-1 LPS/ATP IL-1B secretion, AlphaLISA, 16 h; active compounds read low; activity change, % at 57.5 µM; 4.7% of 360,000 active; AID 743279, 2014; in the data active = activity change below about -50%; inconclusive = mostly about -30% to -49%; also: % is scaled to controls: 0 for no effect and ±100 for the full control effect
#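 THP-1 cells pretreated 1 hr with compounds (up to 57.5 uM final), then stimulated with LPS (250 ng/mL final) plus ATP (1.25 mM final); secreted IL-1B measured by AlphaLISA after 16 hr, decreased signal indicating inhibition.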
# TGFb SMAD3 inh: qHTS for Inhibitors of TGF-b; HepG2 CAGA-GFP TGF-b/SMAD3 reporter, GFP fluorescence, 18 h; TGF-beta stimulated, 500 pg/mL final; Potency, µM (top dose mostly 46.1 µM), inactives show at the top dose activity, negative = inhibition, hits mostly inhibitors; 1.2% of 410,000 active; AID 588855, 2011; also: potency is read from the fitted curve at half-maximal effect; % is scaled to controls: 0 for no effect and ±100 for the full control effect; nearly all actives have a fitted effect of over 65% in size
#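 Smad-responsive CAGA-GFP expression was quantified in HEPG2 cells exposed to compounds and 500 pg/mL final TGF-beta for 18 h at 37 degrees C; unstimulated wells defined full inhibition.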
# HepG2 tox: qHTS for Inhibitors of TGF-b: Cytotox Counterscreen; HepG2 CAGA-GFP viability, ATP luminescence, 18 h; 0.76% of 410,000 active; Potency, µM (titrated, usually from 46.1 µM), for inactives: top-dose activity change, negative = cytotoxicity, usual class: cytotoxic; also: potency is read from the fitted curve at half-maximal effect
#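 HepG2 CAGA-GFP cells (1000/well, DMEM with 1% FBS) received compound, then TGF-beta at 500 pg/mL final, and were incubated 18 hours at 37 degrees C. Viability was read by CellTiter-Glo luminescence. Media-only wells were set as complete cell-killing and DMSO as no toxicity.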
# DT40 TDP1 no CPT: qHTS for Inhibitors of human tyrosyl-DNA phosphodiesterase 1 (TDP1): qHTS in cells in absence of CPT; DT40 Tdp1-/- hTDP1 cells, no CPT, ATP luminescence, 48 h; 15% of 420,000 active; Potency, µM (titrated, usually from 46.2 µM), for the others: at the highest dose activity change, negative = growth inhibition, most hits filed as inhibitors; also: potency is read from the fitted curve at half-maximal effect; % is scaled to controls: 0 for no effect and ±100 for the full control effect; nearly all actives have a fitted effect of over 55% in size
#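 Compound effects on proliferation are scored in DT40 Tdp1-/-;hTDP1 cells in the absence of CPT. ATP levels (CellTiter-Glo luminescence) are recorded after a ≥48 hr, 37 °C incubation.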
# TDP1 cell CPT: qHTS for Inhibitors of human tyrosyl-DNA phosphodiesterase 1 (TDP1): qHTS in cells in presence of CPT | chicken DT40 Tdp1-/-;hTDP1 cells + 20 nM CPT, ATP luminescence, 48 h | Potency, µM (top dose mostly 46.2 µM), inactives show at the highest dose activity change, negative = growth inhibition, usual class: inhibitors | 12% of 420,000 active | AID 686979, 2013; also: potency is read from the fitted curve at half-maximal effect; % is scaled to controls: 0 for no effect and ±100 for the full control effect; nearly all actives have a fitted effect of over 55% in size
#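 Chicken DT40 Tdp1-/- cells complemented with human TDP1, 400 cells/well, exposed to compounds plus 20 nM camptothecin for at least 48 h at 37 C; viability read as ATP content by CellTiter-Glo luminescence.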
# * = called active by the depositor; i = inactive; ? = inconclusive; · = no result given; ! = a repeat was not active; [ ] = another dose, or the depositor's remark. Unless noted, calls follow the shape of the dose curve; as a rule, active = well fitted curve in the direction sought with a large enough effect; inconclusive = small, poorly fitted or top-dose-only effect, or another doubt; inactive = no such curve, though single readings can be large; an effect the other way counts as inactive or inconclusive.
SMILES,S-ASM inh,IL1B secr inh,TGFb SMAD3 inh,HepG2 tox,DT40 TDP1 no CPT,TDP1 cell CPT
COc1ccc(NC(=S)NC(NC(=O)c2cccc(Cl)c2)C(Cl)(Cl)Cl)c([N+](=O)[O-])c1 (configuration not stated),-26%,-60*,22µM*,-56%,?,?
COc1cc(NC(=O)c2c3c(nc4ccccc24)C(=O)N(C2CCCCC2)C3)cc(OC)c1,·,·,27%,2%,-15%,-21%
Cc1[nH]n(-c2ncc(-c3ccccc3)s2)c(=O)c1C(c1ccc(Br)cc1)C(C#N)C#N (configuration not stated),-7%,-64*,?,11%,?,?
O=C1Nc2ccc(Br)cc2C1Cc1ccccc1F (configuration not stated),-4%,19,-30%,-14%,5%,38%
Cc1ccc(NC(=O)CCNC(=O)Cn2ccc3ccccc3c2=O)cc1F,1%,-8,-16%,11%,?,-12%
O=[N+]([O-])c1ccc(CSc2ccc(S(=O)(=O)N3CCCCC3)cn2)cc1,0%,-50*,?,-53%,?,?
CCc1cc(C(=O)Nc2nc(-c3ccccn3)cs2)sc1C,3%,114,?,-19%,2.9µM*,4.6µM*
CCOC(=O)CNC(c1ccccc1)c1cc(Br)ccc1NC(=O)c1cccc(Cl)c1 (configuration not stated),·,·,-19%,-30%,23µM*,?
COc1ccccc1-c1cccc(-c2nc(C(=O)Nc3nccs3)cc3c2[C@@H](CCO)N(C(C)=O)C3)c1,·,-7,·,·,?,?
CCOC(=O)C1CCCN(C(=O)c2ccc3[nH]c4c(c3c2)CC(C)CC4)C1 (configuration not stated),2%,9,-8%,-5%,?,-19%
Cc1cc(-n2c(SCC(=O)Nc3ccc(Br)cc3)nc3n[nH]c(C)c3c2=N)ccc1Cl,-9%,16,-11%,-15%,?,?
O=c1c(-c2ccc(F)c(F)c2)nc2cncnc2n1Cc1ccc(F)cc1,·,·,·,·,16µM*,15µM*
CC(C)(C)OC(=O)N1CCC(c2c(C(=O)N3CCN(C4CCCCC4)CC3)cnn2-c2cccc(Cl)c2)CC1,·,·,-41%,-23%,23µM*,16µM*
O=C(CN1CCC(NC(=O)c2ccc(Br)cc2)CC1)NCc1cccs1,3%,-10,-18%,13%,-22%,-6%
CCCCCn1c(=O)[nH]c2cc(C(=O)N3CCN(c4ccc(C(C)=O)cc4)CC3)ccc2c1=O,-22%,-21,2%,-4%,15µM*,15µM*
Cc1ccc(F)c(CNC(=O)C2(C)CCCN2C(=O)C(C)C)c1F (configuration not stated),·,23,14%,10%,-17%,-29%
CCOc1cccc(C=Nc2cc(C)cc(C)c2O)c1O,1%,0,-29%,-37%,?,15µM*
CCn1c(=O)cc(OCC(=O)O)c2ccccc21,1%,22,-12%,8%,3%,4%
C/C(=N\Nc1nccnc1Cl)c1ccc(O)c(C)c1,-1%,14,?,-44%,-1%,12%
CCC(NC(=O)CCc1c(C)c2cc3c4c(oc3cc2oc1=O)CCCC4)C(=O)O (configuration not stated),141%,-2,0%,6%,-6%,-3%
CCc1ccc(S(=O)(=O)/N=C2\C=C(Nc3cccc(C(=O)O)c3)C(=O)c3ccccc32)cc1,-1%,-101*,?,-89%,16µM*,18µM*
Cn1c(=O)[nH]c(=O)c2c1nc(N/N=C/c1ccncc1)n2Cc1ccc(Cl)cc1,-2%,40,-7%,6%,-2%,?
Cc1ccc(CSc2ncc(Cl)c(C(=O)Nc3sc4c(c3C(N)=O)CCCC4)n2)cc1,·,·,3%,2%,4%,22%
Cc1cc(C)cc(NC(=O)CCCn2c3ccccc3c(=O)c3ccccc32)c1,·,·,?,-47%,23µM*,?
CCn1c(SCC(=O)NCC2CCCO2)nnc1-c1ccc(Cl)cc1 (configuration not stated),-3%,22,-12%,-19%,5%,6%
SMILES,S-ASM inh,IL1B secr inh,TGFb SMAD3 inh,HepG2 tox,DT40 TDP1 no CPT,TDP1 cell CPT
COC(=O)Cc1csc(NC(=O)CSc2nnc3ccccn23)n1,0%,6,6%,12%,?,?
O=C(NC(NC(=S)Nc1ccccc1Cl)C(Cl)(Cl)Cl)c1cccc(Cl)c1 (configuration not stated),-14%,-87*,?,-45%,8.2µM*,4.6µM*
CCOC(=O)c1sc2nc(C)nc(NCc3ccc(Cl)cc3)c2c1C,-19%,-67*,7%,-31%,21µM*,12µM*
Cc1nc2c(-c3ccc(F)cc3)c(C)nn2c(C)c1CCC(=O)NC(C)CCc1ccco1 (configuration not stated),-16%,?,?,-9%,23µM*,23µM*
CC(=O)Nc1ccc(NC(=O)CCCn2cnc3ccccc3c2=O)cc1,4%,40,4%,10%,25%,-10%
COc1ccc(-c2cc(C)no2)cc1S(=O)(=O)NCCCN(C)Cc1ccccc1,1%,-22,?,-30%,?,?
CCN(c1ccccc1)S(=O)(=O)c1ccc(C(=O)Nc2ccccn2)cc1,-1%,-3,-28%,-43%,?,21µM*
O=C1c2cccc3cccc(c23)C(=O)N1/N=C/c1ccc(O)cc1O,-1%,-19,15%,3%,-25%,-1%
Nc1c(C(=O)Nc2ccc(S(=O)(=O)N3CCCC3)cc2)sc2nc3cc4c(cc3cc12)CCC4,0%,16,0%,18%,6.5µM*,6.5µM*
O=C1C=CC(=O)N1Cc1ccncc1,12%,-14,-1%,5%,-3%,9%
Cc1ccnc(NCc2c(O)ccc3ccccc23)c1,-7%,-3,-7%,-29%,-17%,0%
COc1ccc(-c2cc(-c3ccccc3)nc3c2COc2ccc(F)cc2-3)cc1,·,·,8%,-14%,?,?
COc1cc(N=c2c([N+](=O)[O-])nn(-c3ccc4c(c3)OCCO4)n2O)cc(OC)c1,-13%,-22,?,-10%,1.6µM*,1.5µM*
CCCCCN(C(=O)CCC(=O)OCc1ccc(Cl)cc1Cl)c1c(N)n(CCCC)c(=O)[nH]c1=O,0%,-66*,?,-2%,?,?

# From PubChem BioAssay
